# From PubChem BioAssay AID2315 (National Center for Advancing Translational Sciences (NCATS), 2010)
# The campaign covered roughly 290,000 compounds. About 27,000 (9.3%) were called active. Only a selection was taken, and actives are over-represented in it overall. A number with no mark means an inactive call. Rule as the data show it: active = inhibition mostly above about 28% (no sharp cut-off); inactive = mostly below about 43%.
# Test: A qHTS for Small Molecule Inhibitors of Shiga Toxin; also: 0% is about no effect
# Conditions: Vero cells, Shiga toxin protein synthesis inhibition reporter; at 38.7 µM, stronger effect = higher value
row,SMILES,inhibition
1,O=C(Nc1ccccc1)Nc1ccccc1C(=O)NCc1ccco1,17.2%
2,O=C1c2ccccc2NC(c2ccc(-c3cccc(Cl)c3)o2)N1O (configuration not stated),58.1% (active)
3,O=C(/C=C/c1ccco1)Nc1cccc(-c2nc3ccccc3[nH]2)c1,157% (active)
4,Cn1c(=O)oc2cc(S(=O)(=O)NCCC(=O)NCc3ccccc3Cl)ccc21,-2.59%
5,COc1ccc(-c2ccc(OC)c(C3C4C=CCC(C)C4C(=O)N3Cc3ccccc3)c2)cc1C (configuration not stated),31.9%
6,O=C(Nc1ccc([N+](=O)[O-])cc1)C1CC12CCC2 (configuration not stated),76.1% (active)
7,Cc1cnc(C(=O)OCC(=O)N2CCc3ccccc32)cn1,-4.93%
8,O=C(c1cccc([N+](=O)[O-])c1)N1CCN(C(=O)c2ccco2)CC1,-3.08%
9,O=C(NC1CCCC1)C1CCN(C(=O)Nc2cccc(Cl)c2)CC1,-5.04%
10,Cc1ccc(Nc2nnc(SCC(=O)c3cc4ccccc4o3)s2)cc1C,19.8%
11,Cc1ccc(C(=O)COC(=O)CCN2C(=O)C3C4CCC(C4)C3C2=O)cc1C (configuration not stated),34.8%
12,Cc1ccc(C(=O)NNC2=Nc3cc([N+](=O)[O-])ccc3OC2)cc1,40.3%
13,COc1ccccc1Oc1ccc(N2CC(C(=O)OCC(=O)c3ccc(F)cc3)CC2=O)cc1 (configuration not stated),7.33%
14,CCNC(=O)c1cnn(-c2ccccc2)c1-c1ccccc1,-0.867%
15,O=C(Nc1cccc(F)c1)[C@@H]1CCCN1,3.23%
16,COC(=O)[C@]1(S(=O)(=O)c2ccccc2)C[C@@H]2ON=C(c3ccc(OC)cc3)[C@@H]2C1,13.5%
17,COc1ccc(NS(=O)(=O)c2ccc(F)cc2F)cn1,-5.14%
18,CC(C)CNC(=O)c1cc(-c2ccc(Br)cc2)on1,52.5% (active)
19,COc1ccc(CNc2cc(C)cc(C)c2)cc1OC,-14.7%
20,C/C(=N\NC(=O)COc1c(C)cccc1C)c1cccs1,23.6%
21,COc1ccc(N(CC(=O)NCC2CCCO2)C(=O)CCC(=O)Nc2nccs2)c(OC)c1 (configuration not stated),16.4%
22,COc1ccc(CSc2nnnn2-c2ccc(C(=O)O)cc2)cc1,-2.72%
23,CCN(CC)CCN1C(=O)C2C(C(=O)Nc3ccc(Br)cc3)C3C=CC2(O3)C1C(=O)NC1CCCCC1 (configuration not stated),-12%
24,COCCN1C(=O)C(=O)/C(=C(/O)c2ccc(S(=O)(=O)N3CCOCC3)cc2)C1c1ccc(O)c(OC)c1 (configuration not stated),2.24%

row,SMILES,inhibition
1,COc1ccc(C(CCN2CCOCC2)c2c(OC)cc(OC)c3c2OC(=O)CC3c2ccc(OC)cc2)cc1 (configuration not stated),-0.588%
2,O=c1oc2ccccc2cc1-c1cn(-c2ccccc2)c(=S)[nH]1,24.5%
3,OC(COc1ccc(F)cc1Cl)CN1CCc2ccccc2C1 (configuration not stated),16.9%
4,Cc1ccc(C(=O)NCCN2CCOCC2)cc1C,19%
5,CN1C(=O)C2(OCCCO2)c2cc(Cl)ccc21,-14.7%
6,Cc1ccc(Cn2c(C)nc3c(c2=O)c2nc4ccccc4nc2n3Cc2ccco2)cc1,12.7%
7,CCOC(=O)c1cn[nH]c1NC(=S)Nc1ccccc1,57.1% (active)
8,Cn1cccc1/C=N/NC(=O)c1ccc(OC(F)(F)C(F)F)cc1,33.1% (active)
9,CCNc1nc(-c2cc3ccccc3o2)cs1,83.5% (active)
10,CC(=O)Nc1ccc(S(=O)(=O)Oc2ccc(Br)cc2C(=S)N2CCOCC2)cc1,-12.5%
11,O=C(C1=C(O)C(=O)N(c2ncccn2)C1c1cccs1)c1ccco1 (configuration not stated),-18.4%
12,O=C(Nc1cccc(-n2cnnn2)c1)c1cccnc1,-4.33%
13,CCOC(=O)C1CCN(C(=O)C2CCCN(S(=O)(=O)c3ccc(OC)c(Cl)c3)C2)CC1 (configuration not stated),-2.72%
14,CCc1nnc(NC(=O)c2sc3nc(C)cc(COC)c3c2N)s1,53.1%
15,Cc1ccc(S(=O)(=O)c2nnn3c2nc(N2CCN(c4ccccn4)CC2)c2ccccc23)cc1,-12%
16,COC(=O)c1c(NC(=O)C(=O)N2CCCCC2)sc2c1CC(C)(C)OC2,-9.37%
17,Cc1ccnc(NC(=O)c2ccc(Cl)c([N+](=O)[O-])c2)c1,50.2% (active)
18,O=C(/C=C/c1cccs1)c1cc(Cl)ccc1OC(=O)N1CCOCC1,18.1%
19,CCN(CC)c1ccc(NC(=O)c2ccc(Cl)nc2)cc1,18.4%
20,Cn1c(SCC(=O)N2CCCCC2)nc2c(c1=O)SCC2,-17.3%
21,Cc1ccc(OCCCC(=O)NC(C)c2ccccc2)c(C)c1 (configuration not stated),7.36%
22,COc1ccc(NS(=O)(=O)c2ccc(N3CCN(CCO)CC3)c([N+](=O)[O-])c2)cc1,-10.2%
23,Cc1ccc(NC(=O)CSCC(=O)NC2CCCCC2)cc1,5.95%
